Results filed as inconclusive are left out. Activity calls are given as the source filed them. Calls come from the whole dose curve; as a rule, active = well fitted curve in the direction sought with a large enough effect; inconclusive = small, poorly fitted or top-dose-only effect, or another doubt; inactive = no such curve, though single readings can be large; an effect the other way counts as inactive or inconclusive.
Assays:
[1] = Cellular Toxicity (caspase-3) Mesangial (AID 660); conditions: mesangial cells, normalized: DMSO 0%, 100 µM tamoxifen 100%; at 91.7 µM (top of the series);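 note: combined caspase 3 and 7 activity read by Caspase-Glo luminescence; cells exposed to compound for 16 h before the caspase read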
Outline: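 Caspase 3/7 activation measured by Caspase-Glo 3/7 luminescence (20 min, room temperature) following 16 h exposure of mesangial cells (1000/well); AC50 from Hill-equation fit, normalized to DMSO and 100 uM tamoxifen.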

[2] = Cellular Toxicity (caspase-3) SK-N-SH (AID 661);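 note: 0% = DMSO basal and 100% = 10 µM staurosporine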
Outline: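 Caspase 3/7 activation was read by luminogenic substrate cleavage after 16 hour treatment of SK-N-SH cells. Signal was scaled between DMSO and 10 uM staurosporine, and concentration-response data were fitted with the Hill equation for AC50.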

[3] = Cellular Toxicity (caspase-3) H-4-II-E (AID 663); conditions: H-4-II-E rat hepatoma, scaled: DMSO 0%, 100 µM tamoxifen 100%; at 92.2 µM (top of the series);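 note: cells exposed to compound for 16 hr before readout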
Outline: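 Caspase 3/7 activation measured by luminescent aminoluciferin substrate cleavage after 16 hr compound treatment of H-4-II-E cells in complete medium. Increase normalized between DMSO (basal) and 100 uM tamoxifen (100%); Hill-equation AC50 from concentration-response.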

[4] = Cellular Toxicity (caspase-3) Hek293 (AID 664); conditions: HEK293 caspase-3 activation, DMSO = 0%, 100 µM tamoxifen = 100%; at 92.2 µM (top of the series);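 note: cells exposed to compound for 16 h at 37 °C before readout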
Outline: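 Concentration-response qHTS: caspase 3/7 activation measured by luminescent aminoluciferin substrate cleavage after 16 h compound exposure of Hek 293 cells. AC50 from Hill equation, with DMSO as basal and 100 uM tamoxifen as 100%.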

[5] = Cellular Toxicity (caspase-3) N2a (AID 665);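 note: compound exposure lasted 16 h at 37 °C before readout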
Outline: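 Caspase-3/7 activation measured as luminescence from Caspase-Glo reagent (1 h, room temperature) after 16 h compound exposure of mouse N2a cells. AC50 values from Hill-equation concentration-response, scaled between DMSO and 10 uM staurosporine.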

[6] = Cellular Toxicity (caspase-3) NIH 3T3 (AID 666);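 note: caspase signal read after 16 h compound exposure; 0% = DMSO basal and 100% = 100 µM tamoxifen stimulation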
Outline: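 Caspase-Glo 3/7 luminescence reported caspase activation in 1000 NIH 3T3 cells/well after 16 h compound exposure at 37 C. DMSO set basal and 100 uM tamoxifen set 100% stimulation; concentration-response modeled with the Hill equation for AC50.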

[7] = Cellular Toxicity (caspase-3) Renal Proximal Tubule (AID 667); conditions: Potency: caspase-3 activation;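 note: cells exposed to compound for 16 hours at 37 °C before detection; 0% = DMSO basal and 100% = 10 µM staurosporine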
Outline: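 AC50 derived by standard Hill fit of concentration-response data, normalized between DMSO basal and 10 uM staurosporine as 100% stimulation. Cells: primary rat kidney proximal tubule, 16 h treatment at 37 °C.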

[8] = target: Cytochrome P450 3A4 (Homo sapiens) (UniProt P08684); experiment: qHTS Assay for Inhibitors and Substrates of Cytochrome P450 3A4 (AID 884); note: nearly all actives have a fitted effect of over 50% in size; note: potency is the fitted concentration of half-maximal effect
Sequence of Cytochrome P450 3A4 (Homo sapiens) (P08684 whole entry, looked up): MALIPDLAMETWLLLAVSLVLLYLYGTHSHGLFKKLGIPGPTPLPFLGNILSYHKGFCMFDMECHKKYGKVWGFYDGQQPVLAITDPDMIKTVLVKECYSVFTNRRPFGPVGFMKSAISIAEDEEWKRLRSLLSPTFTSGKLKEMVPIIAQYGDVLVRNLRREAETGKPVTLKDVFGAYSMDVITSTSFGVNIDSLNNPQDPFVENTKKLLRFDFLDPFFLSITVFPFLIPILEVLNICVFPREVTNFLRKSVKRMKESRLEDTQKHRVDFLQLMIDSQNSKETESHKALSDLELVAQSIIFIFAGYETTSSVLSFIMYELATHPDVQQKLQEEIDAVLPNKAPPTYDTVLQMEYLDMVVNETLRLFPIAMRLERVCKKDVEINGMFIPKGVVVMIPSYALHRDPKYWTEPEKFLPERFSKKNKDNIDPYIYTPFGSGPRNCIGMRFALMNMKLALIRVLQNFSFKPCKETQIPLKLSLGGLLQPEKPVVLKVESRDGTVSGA
Outline: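 Luminescent readout of luciferin produced by CYP3A4 (20 nM) dealkylation of Luciferin-PPXE, 25 uM (its KM). NADPH-driven reaction ran 60 min at RT after 10 min compound preincubation; data scaled to 57 uM ketoconazole as 100% inhibition.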

[9] = Cell Viability - LYMP2-001 (AID 921);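 note: 0% = DMSO only and full inhibition = tetraoctylammonium bromide control wells; nearly all actives have a fitted effect of over 70% in size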
Outline: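 Steps: seed 2500 lymphoblastoid cells/well; 5 hr, 37 C; add compound; 24 hr, 37 C; CellTiter-Glo reagent, 30 min room temperature; read luminescence. Concentration-response modeled by Hill equation for AC50.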

[10] = MultiTox-Fluor Cytotoxicity Assay - LYMP1-001 - Dead Cells (AID 946);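 note: 0% = DMSO and 100% = tetraoctylammonium bromide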
Outline: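 LYMP1-001 lymphoblastoid cells (2500/well) treated 16 h at 37 C. Dead-cell protease cleavage of bis-AAF-R110 read at Ex/Em 485/520. Normalized to DMSO and 15 uM tetraoctylammonium bromide; AC50 from Hill fits.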

[11] = MultiTox-Fluor Cytotoxicity Assay - LYMP1-001 - Live Cells (AID 947);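 note: 0% = DMSO only and full inhibition = tetraoctylammonium bromide control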
[12] = Cell Viability - LYMP1-002 - Assay at 16 hr (AID 948);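 note: 0% = DMSO alone and full effect = 92 µM tetraoctylammonium bromide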
Outline: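 Seed 2500 LYMP1-002 cells per well in complete medium and hold 5 hr at 37 C. Add compound across a concentration series and incubate 16 hr at 37 C. Add CellTiter-Glo, wait 30 min at room temperature, read luminescence.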

[13] = MultiTox-Fluor Cytotoxicity Assay - LYMP1-002 - Live Cells (AID 955); note: % is set by controls: 0 for no effect and ±100 for the full control effect
Outline: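 After 16 h compound exposure at 37 C, live LYMP1-002 lymphoblastoid cells (2500/well) were quantified by cleavage of cell-permeant GF-AFC substrate, read at 405/510 nm after 60 min. Concentration-response fitted with Hill equation for AC50.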

[14] = MultiTox-Fluor Cytotoxicity Assay - LYMP1-002 - Dead Cells (AID 960);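 note: 0% = DMSO and 100% = tetraoctylammonium bromide; nearly all actives have a fitted effect of over 60% in size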
Outline: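 Dead-cell fluorescence (Ex/Em 485/520) after 16 h compound exposure at 37 C of LYMP1-002 lymphoblastoid cells in complete medium; AC50 by Hill equation, with data scaled between DMSO and 15 uM tetraoctylammonium bromide.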

[15] = MultiTox-Fluor Cytotoxicity Assay - LYMP1-003 - Live Cells (AID 962);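 note: 0% = DMSO only and full loss = 92 µM tetraoctylammonium bromide; cytotoxic hits lower the live-cell protease signal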
Outline: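 Live-cell protease activity (GF-AFC substrate, 405/510 nm, 60 min at room temperature) after 16 h, 37 C compound exposure of human lymphoblastoid LYMP1-003 cells; concentration-response fitted to the Hill equation for AC50.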

[16] = Cell Viability - LYMP1-003 - Assay at 24 hr (AID 963);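 note: plate controls were DMSO only for no effect and tetraoctylammonium bromide positive control for full effect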
Outline: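 Concentration-response qHTS: ATP loss measured by CellTiter-Glo luminescence after 24 h compound exposure at 37 C. Cells were LYMP1-003 human lymphoblastoid, 2500 per well. AC50 derived via standard Hill equation modeling.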

[17] = Cell Viability - LYMP1-003 - Assay at 40 hr (AID 964); note: % is set by controls: 0 for no effect and ±100 for the full control effect; nearly all actives have a fitted effect of over 60% in size
Outline: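 Viability is taken as cellular ATP, read by CellTiter-Glo luminescence after 40 h of compound exposure at 37 C. Cells: human lymphoblastoid line LYMP1-003 at 2500/well; AC50 values derived by Hill-equation fitting of concentration-response data.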

[18] = Cell Viability - LYMP2-003 (AID 965);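 note: cells exposed to compounds for 24 h before reading; 0% = DMSO only and full effect = 92 µM tetraoctylammonium bromide; nearly all actives have a fitted effect of over 50% in size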
Outline: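 Seed 2500 lymphoblastoid cells/well; incubate 5 hr, 37 C; add compounds; incubate 24 hr, 37 C; add CellTiter-Glo, 30 min RT; read luminescence. AC50 from Hill fit.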

[19] = Cell Viability - LYMP2-004 (AID 966);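 note: plate controls were DMSO only for no effect and tetraoctylammonium bromide control for full effect; nearly all actives have a fitted effect of over 65% in size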
Outline: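 AC50 values come from Hill modelling of concentration-dependent loss of intracellular ATP, measured by CellTiter-Glo luminescence. Human LYMP2-004 lymphoblastoid cells (2500/well) were exposed to compound for 24 h at 37 C.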

[20] = MultiTox-Fluor Cytotoxicity Assay - LYMP1-003 - Dead Cells (AID 961);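 note: 0% = DMSO and 100% = tetraoctylammonium bromide; nearly all actives have a fitted effect of over 70% in size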
Outline: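 LYMP1-003 human lymphoblastoid cells (2500/well) exposed to compound 16 h at 37 C in complete medium; dead-cell protease read with bis-AAF-R110 fluorescence (Ex/Em 485/520) after 60 min at room temperature. Normalized to DMSO and 15 uM tetraoctylammonium bromide; AC50 from Hill fit.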

O=C1NC(=O)c2cc([N+](=O)[O-])ccc21
active: Potency [8] 15.8 µM
inactive: caspase-3 activation [1] -0.781% | outcome [2] | caspase-3 activation [3] -0.832% | caspase-3 activation [4] -0.133% | outcome [5] | outcome [6] | Potency [7] | Potency [9] | outcome [10] | outcome [11] | outcome [12] | outcome [13] | outcome [14] | Potency [15] | Potency [16] | Potency [17] | Potency [18] | Potency [19]

Cc1c(N)cccc1[N+](=O)[O-]
inactive: caspase-3 activation [1] 0.18% | outcome [2] | caspase-3 activation [3] -0.123% | caspase-3 activation [4] 1.08% | outcome [5] | outcome [6] | Potency [7] | Potency [8] | Potency [9] | outcome [10] | outcome [11] | outcome [12] | outcome [13] | outcome [14] | Potency [15] | Potency [16] | Potency [17] | Potency [18] | Potency [19]

O=C(O)CN(CC(=O)O)CC(=O)O
inactive: caspase-3 activation [1] 1.04% | outcome [2] | caspase-3 activation [3] 2.27% | caspase-3 activation [4] 0.365% | outcome [5] | outcome [6] | Potency [7] | Potency [8] | Potency [9] | outcome [10] | outcome [11] | outcome [12] | outcome [13] | Potency [20] | Potency [15] | Potency [16] | Potency [17] | Potency [18] | Potency [19]

CO[Si](CCCNCCC[Si](OC)(OC)OC)(OC)OC
inactive: caspase-3 activation [1] 0.876% | outcome [2] | caspase-3 activation [3] 0.962% | caspase-3 activation [4] -1.43% | outcome [5] | outcome [6] | Potency [7] | Potency [8] | Potency [9] | outcome [10] | outcome [11] | outcome [12] | outcome [13] | Potency [15] | Potency [16] | Potency [17] | Potency [18] | Potency [19]

FC(F)(F)c1ccccc1Cl
inactive: caspase-3 activation [1] 1.05% | outcome [2] | caspase-3 activation [3] 0.997% | caspase-3 activation [4] -1.13% | outcome [5] | outcome [6] | Potency [7] | Potency [8] | Potency [9] | outcome [10] | outcome [11] | outcome [12] | outcome [13] | Potency [20] | Potency [15] | Potency [16] | Potency [17] | Potency [18]

Cc1cccc(C)c1
inactive: caspase-3 activation [1] -0.476% | outcome [2] | caspase-3 activation [3] 0.714% | caspase-3 activation [4] 2.59% | outcome [5] | outcome [6] | Potency [7] | Potency [8] | Potency [9] | outcome [10] | outcome [11] | outcome [12] | outcome [13] | outcome [14] | Potency [20] | Potency [15] | Potency [16] | Potency [17] | Potency [18] | Potency [19]

C=Cc1ccccn1
inactive: caspase-3 activation [1] 2.96% | outcome [2] | caspase-3 activation [3] 1.92% | caspase-3 activation [4] 3.43% | outcome [5] | outcome [6] | Potency [7] | Potency [8] | Potency [9] | outcome [10] | outcome [11] | outcome [12] | outcome [13] | outcome [14] | Potency [20] | Potency [15] | Potency [16] | Potency [17] | Potency [18] | Potency [19]

CCCOCC(C)OCC(C)O (stereo not given)
inactive: caspase-3 activation [1] -0.26% | outcome [2] | caspase-3 activation [3] -0.229% | caspase-3 activation [4] 0.323% | outcome [5] | outcome [6] | Potency [7] | Potency [8] | Potency [9] | outcome [10] | outcome [11] | outcome [12] | outcome [13] | Potency [20] | Potency [15] | Potency [16] | Potency [17] | Potency [18] | Potency [19]

CCOc1cccc(N)c1
inactive: caspase-3 activation [1] 0.896% | outcome [2] | caspase-3 activation [3] 1.28% | caspase-3 activation [4] -0.477% | outcome [5] | outcome [6] | Potency [7] | Potency [9] | outcome [10] | outcome [11] | outcome [12] | outcome [13] | outcome [14] | Potency [20] | Potency [15] | Potency [16] | Potency [17] | Potency [18] | Potency [19]
active: Potency [8] 31.6 µM

COC(=O)CC#N
inactive: caspase-3 activation [1] 0.486% | outcome [2] | caspase-3 activation [3] 1.64% | caspase-3 activation [4] 0.82% | outcome [5] | outcome [6] | Potency [7] | Potency [8] | Potency [9] | outcome [10] | outcome [11] | outcome [12] | outcome [13] | outcome [14] | Potency [15] | Potency [16] | Potency [17] | Potency [18]

Cc1ccc([N+](=O)[O-])c(N)c1
inactive: caspase-3 activation [1] -0.782% | outcome [2] | caspase-3 activation [3] -0.384% | caspase-3 activation [4] 0.555% | outcome [5] | outcome [6] | Potency [7] | Potency [8] | Potency [9] | outcome [10] | outcome [12] | outcome [13] | outcome [14] | Potency [20] | Potency [15] | Potency [16] | Potency [17] | Potency [18]

CCOc1ccccc1N
inactive: caspase-3 activation [1] 1.9% | outcome [2] | caspase-3 activation [3] -0.577% | caspase-3 activation [4] -1.95% | outcome [5] | outcome [6] | Potency [7] | Potency [8] | Potency [9] | outcome [10] | outcome [11] | outcome [12] | outcome [13] | outcome [14] | Potency [20] | Potency [15] | Potency [16] | Potency [17] | Potency [18] | Potency [19]

Cc1ccccc1C(N)=O
inactive: caspase-3 activation [1] 2.19% | outcome [2] | caspase-3 activation [3] 1.38% | caspase-3 activation [4] 3.64% | outcome [5] | outcome [6] | Potency [7] | Potency [8] | Potency [9] | outcome [10] | outcome [12] | outcome [13] | outcome [14] | Potency [20] | Potency [15] | Potency [16] | Potency [17] | Potency [18]

O=[N+]([O-])c1cccc(C(F)(F)F)c1
inactive: caspase-3 activation [1] -1.76% | outcome [2] | caspase-3 activation [3] -0.931% | caspase-3 activation [4] 0.383% | outcome [5] | outcome [6] | Potency [7] | Potency [8] | Potency [9] | outcome [10] | outcome [11] | outcome [12] | outcome [13] | outcome [14] | Potency [15] | Potency [16] | Potency [17] | Potency [18] | Potency [19]

Reference: PubChem BioAssay (NCATS)
